T cruzi growth-1: T. cruzi proliferation inhibition; T. cruzi beta-gal in NIH3T3, GalScreen luminescence, 90 h; actives 5.9% (n = 77,000); inhibition, % at 8.34 µM;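 active means mean inhibition above about 93%, with at least 55% of replicates each passing it, limit read from the data, passing the limit was not always enough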
Pf Dd2 inh: blocks growth of Plasmodium falciparum Dd2 parasites; actives 2.3% (n = 94,000); P. falciparum Dd2 growth, SYBR Green, 72 h; stronger effect = lower value; activity change, % at 10 µM; in the data active means activity change below about -80%
C diff HTS: C. difficile growth inhibition; growth activity, negative = inhibition, % at 16 µg/mL (by protocol); Clostridium difficile clinical isolate growth, OD600, 24 h; stronger effect = lower value; actives 0.25% (n = 86,000);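 active means mean growth activity at or below -80% and every replicate also at or below -80%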;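 further: 0% = DMSO wells and -100% = levofloxacin 16 µg/mL wells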
T cruzi growth-2: Trypanosoma cruzi proliferation inhibition. shares compounds with T cruzi growth-1. T. cruzi beta-gal in NIH3T3, GalScreen luminescence, 90 h. inhibition, % at 8.35 µM. actives 72% (n = 5,600);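 active means mean replicate inhibition above about 95% and at least 55% of replicates individually reaching it, limit read from the data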
T cruzi growth-3: Trypanosoma cruzi proliferation inhibition. shares compounds with T cruzi growth-1. T. cruzi beta-gal in NIH3T3, GalScreen luminescence, 90 h. inhibition, % at 2.09 µM. actives 21% (n = 5,600). AID 651740;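 active means mean inhibition above about 95%, with at least 55% of replicates also reaching it, limit read from the data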;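 further: plate controls were neutral control median for no effect and positive control median for full effect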
NIH3T3 tox: NIH/3T3 (mouse) viability loss | shares compounds with T cruzi growth-1 | AID 651742 | cytotoxicity (signal decrease), % at 8.35 µM | NIH/3T3 viability, CellTiter-Glo ATP luminescence, 90 h | actives 14% (n = 5,600);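 active means mean signal decrease across replicates above about 35% based on untreated-well scatter, with enough replicates individually passing, limit read from the data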;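 further: 0% = median of neutral control wells and 100% = median of positive control wells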
3T3 cytotox 2: kills mouse NIH/3T3 fibroblasts | shares compounds with T cruzi growth-1 | NIH/3T3 viability, CellTiter-Glo ATP luminescence, 90 h | inhibition, % at 24.9 µM | actives 56% (n = 5,600);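 active means mean loss of cell viability signal at or above a set limit, and enough replicates individually reaching it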;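 further: 0% = median of neutral control wells and 100% = median of positive control wells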
Numbers without * were called inactive. This is a sample that favours compounds with a hit; in the whole collection about 6.7% have one here.

How did C/C=C/c1ccc2c(c1)O[C@@H](CN(C)C(=O)Cc1ccncc1)[C@@H](C)CN([C@@H](C)CO)S2(=O)=O do in these assays?
T cruzi growth-1: 53; Pf Dd2 inh: -60; C diff HTS: 5

What do the screens show for `C[C@@H]1CN([C@@H](C)CO)C(=O)c2cc(NC(=O)Nc3ccc(F)cc3)ccc2O[C@@H](C)CCCCO[C@@H]1CN(C)C(=O)CCCN(C)C`?
T cruzi growth-1: -20; Pf Dd2 inh: 2; C diff HTS: -6

How did C[C@@H]1CCCCO[C@H](CN(C)Cc2ccc(C(F)(F)F)cc2)[C@@H](C)CN([C@H](C)CO)C(=O)c2cc(NC(=O)Nc3ccc(F)cc3)ccc2O1 do in these assays?
T cruzi growth-1: 62; Pf Dd2 inh: -28

Results for CO[C@H](CN(C)S(=O)(=O)c1ccc(C)cc1)[C@@H](C)CN(Cc1ccccc1Cl)[C@H](C)CO ?
T cruzi growth-1: 43; Pf Dd2 inh: -17

What do the screens show for `C[C@@H]1CN([C@@H](C)CO)C(=O)Cc2cc(NC(=O)c3ccncc3)ccc2O[C@@H]1CN(C)Cc1ccc(Oc2ccccc2)cc1`?
T cruzi growth-1: 100; Pf Dd2 inh: -11; C diff HTS: -12

How did COCC#Cc1ccc([C@H]2[C@@H](CO)N3CCCCN(S(=O)(=O)c4ccccc4F)C[C@@H]23)cc1 do in these assays?
T cruzi growth-1: 107*; Pf Dd2 inh: -24; C diff HTS: 4; T cruzi growth-2: 106*; T cruzi growth-3: 73; NIH3T3 tox: 7; 3T3 cytotox 2: 20

How did CCCNC(=O)Nc1ccc2c(c1)C(=O)N(C)C[C@H](OC)[C@@H](C)CN(C(=O)C1CCOCC1)[C@@H](C)CO2 do in these assays?
T cruzi growth-1: -2; Pf Dd2 inh: -77

How did C[C@@H]1CN([C@H](C)CO)C(=O)c2cccc(NC(=O)c3nc4ccccc4s3)c2O[C@H]1CN(C)C(=O)Nc1ccc(C(F)(F)F)cc1 do in these assays?
T cruzi growth-1: 93*; Pf Dd2 inh: -86*; C diff HTS: -5; T cruzi growth-2: inconclusive; T cruzi growth-3: inconclusive; NIH3T3 tox: 19; 3T3 cytotox 2: 50*

How did C[C@H]1CN([C@@H](C)CO)C(=O)c2cc(C#Cc3ccccn3)cnc2O[C@H]1CN(C)Cc1ccncc1 do in these assays?
T cruzi growth-1: 44; Pf Dd2 inh: 11; C diff HTS: -1

What do the screens show for `CCC(=O)N1[C@H](CO)[C@H](c2ccc(-c3ccccc3OC)cc2)[C@H]1CNC(C)=O`?
Pf Dd2 inh: -4; C diff HTS: -6

Results for C[C@H](CO)N1C[C@H](C)[C@H](CN(C)Cc2ccc(-c3ccccc3)cc2)Oc2c(NC(=O)Nc3ccc4c(c3)OCO4)cccc2C1=O ?
T cruzi growth-1: 46; Pf Dd2 inh: -2; C diff HTS: 3

How did CN(C)C(=O)[C@H]1[C@H](CO)[C@H]2Cn3c(ccc(-c4ccccc4)c3=O)[C@@H]1N2CC1CCCC1 do in these assays?
T cruzi growth-1: inconclusive; Pf Dd2 inh: 0; C diff HTS: -1; T cruzi growth-2: 85; T cruzi growth-3: 26; NIH3T3 tox: 5; 3T3 cytotox 2: inconclusive

How did O=C(c1cccc(F)c1)N1CCCCN2[C@H](CO)[C@H](c3ccc(-c4ccccc4)cc3)[C@@H]2C1 do in these assays?
T cruzi growth-1: 102*; Pf Dd2 inh: -7; C diff HTS: 3; T cruzi growth-2: 113*; T cruzi growth-3: 89; NIH3T3 tox: 16; 3T3 cytotox 2: 11

What do the screens show for `CN1c2ccc(C#Cc3cccnc3)cc2[C@@H]2[C@@H](CCN2C(=O)C2CCC2)[C@H]1CO`?
Pf Dd2 inh: -67; C diff HTS: -15

How did COc1ccc2c3c(n(C)c2c1)[C@H](CO)N(C(=O)Nc1ccc(F)cc1)CC31CCN(C(=O)c2cccnc2)CC1 do in these assays?
Pf Dd2 inh: -80; C diff HTS: -3

What do the screens show for `O=C(Nc1ccc(Cl)c(Cl)c1)N[C@@H]1CC[C@@H](CCn2cc(C3CCCCC3)nn2)O[C@H]1CO`?
T cruzi growth-1: 48; Pf Dd2 inh: -16; C diff HTS: -1

How did CCCC#Cc1ccc2c(c1)O[C@@H](CN(C)Cc1cccnc1)[C@H](C)CN([C@H](C)CO)S2(=O)=O do in these assays?
T cruzi growth-1: 119*; Pf Dd2 inh: -42; C diff HTS: 6; T cruzi growth-2: 97*; T cruzi growth-3: 96*; NIH3T3 tox: 45*; 3T3 cytotox 2: 105*

How did COc1ccccc1-c1cn(CC[C@@H]2CC[C@@H](NC(=O)C3CC3)[C@@H](CO)O2)nn1 do in these assays?
Pf Dd2 inh: -3; C diff HTS: -1

How did O=C(NC1CCC1)[C@H]1[C@H](CO)[C@H]2Cn3c(cccc3=O)[C@@H]1N2CC1CCCC1 do in these assays?
Pf Dd2 inh: 9; C diff HTS: 21

What do the screens show for `COCC(=O)N1C[C@@H](C)[C@H](OC)CN(C)C(=O)c2cc(NC(=O)Nc3ccccc3)ccc2OC[C@H]1C`?
T cruzi growth-1: -39; Pf Dd2 inh: -50

How did O=S(=O)(NCC[C@@H]1CC[C@@H](NS(=O)(=O)c2cccc(F)c2)[C@H](CO)O1)c1cccc(F)c1 do in these assays?
Pf Dd2 inh: 21; C diff HTS: -13

Results for C[C@H](CO)N1C[C@H](C)[C@@H](CN(C)C(=O)Nc2cccc(F)c2)Oc2cc(/C=C/c3ccccc3)ccc2S1(=O)=O ?
T cruzi growth-1: 121*; Pf Dd2 inh: -58; C diff HTS: 8; T cruzi growth-2: 99*; T cruzi growth-3: 114*; NIH3T3 tox: 13; 3T3 cytotox 2: 35*

Results for COc1ccc(S(=O)(=O)N(C)C[C@@H]2OCCCC[C@H](C)Oc3ccc(NS(=O)(=O)c4ccccc4)cc3C(=O)N([C@@H](C)CO)C[C@@H]2C)cc1 ?
T cruzi growth-1: 68; C diff HTS: -8

What do the screens show for `C[C@@H]1CCCCO[C@@H](CN(C)C(=O)C2CCCCC2)[C@@H](C)CN([C@H](C)CO)C(=O)c2cc(NC(=O)Nc3ccccc3)ccc2O1`?
T cruzi growth-1: 67; Pf Dd2 inh: -55; C diff HTS: 7

How did CCC(=O)N[C@@H]1CC[C@@H](CCn2cc(CN(C)C)nn2)O[C@@H]1CO do in these assays?
Pf Dd2 inh: 5; C diff HTS: 2

What do the screens show for `O=C(Nc1cc(F)ccc1F)N1CCCCN2[C@H](C1)[C@@H](c1ccc(-c3ccccc3)cc1)[C@@H]2CO`?
T cruzi growth-1: 99*; Pf Dd2 inh: -21; C diff HTS: 34; T cruzi growth-2: 101*; T cruzi growth-3: 102*; NIH3T3 tox: 62*; 3T3 cytotox 2: 106*

Results for CC(C)CC#Cc1ccc2c(c1)O[C@H](CN(C)C(=O)c1ccncc1)[C@H](C)CN([C@@H](C)CO)S2(=O)=O ?
T cruzi growth-1: 64; Pf Dd2 inh: 5; C diff HTS: 6

Screens: PubChem, Broad Institute
